Screens: PubChem BioAssay, National Center for Advancing Translational Sciences (NCATS)
GLS inhibitor – blocks human kidney-isoform glutaminase activity | Potency, µM (highest dose often 45.5 µM), hits mostly inhibitors | O94925 | 0.21% of 410,000 active | GLS enzymatic activity, qHTS titration
Target sequence (O94925 whole entry, looked up, canonical isoform): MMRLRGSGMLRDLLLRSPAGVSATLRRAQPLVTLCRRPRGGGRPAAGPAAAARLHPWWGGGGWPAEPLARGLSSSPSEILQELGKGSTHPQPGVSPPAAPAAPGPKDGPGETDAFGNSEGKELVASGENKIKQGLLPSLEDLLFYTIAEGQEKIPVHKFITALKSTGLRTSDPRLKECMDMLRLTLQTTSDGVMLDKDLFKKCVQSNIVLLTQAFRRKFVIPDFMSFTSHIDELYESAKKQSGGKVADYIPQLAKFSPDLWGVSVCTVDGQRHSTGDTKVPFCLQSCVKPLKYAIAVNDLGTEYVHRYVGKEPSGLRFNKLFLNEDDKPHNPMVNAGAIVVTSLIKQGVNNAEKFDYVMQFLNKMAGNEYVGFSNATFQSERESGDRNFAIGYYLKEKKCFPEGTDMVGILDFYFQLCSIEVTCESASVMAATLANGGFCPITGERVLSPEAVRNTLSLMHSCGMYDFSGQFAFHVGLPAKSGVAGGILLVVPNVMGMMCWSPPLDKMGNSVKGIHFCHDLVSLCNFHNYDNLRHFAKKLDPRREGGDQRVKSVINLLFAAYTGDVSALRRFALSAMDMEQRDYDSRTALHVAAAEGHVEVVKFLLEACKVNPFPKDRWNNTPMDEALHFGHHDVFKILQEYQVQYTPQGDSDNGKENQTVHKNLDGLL
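Read-out is an Amplex red fluorescence increase coupled through glutamate oxidase and HRP, measured before and after 30 min room-temperature incubation. hKGA is in 45 mM KH2PO4 (pH 8.2) with 0.02% Tween-20; glutamine added as 1mM solution.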
BAZ2B block – BAZ2B (human) inhibition; Q9UIF8; AlphaScreen BAZ2B-H3K14Ac peptide displacement; Potency, µM (titrated, usually from 114 µM), hits mostly inhibitors; 4.4% of 360,000 active; AID 504333; also: nearly all actives have a fitted effect of over 60% in size
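Multi-concentration screen (max 110 uM) measuring displacement of acetylated histone H3 peptide from BAZ2B by AlphaScreen, using 50 nM protein, 50 nM peptide and 10 ug/mL streptavidin donor plus Ni-chelate acceptor beads.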
HP1b binding inh – HP1-beta chromodomain-methylated histone interaction inhibition; AlphaScreen HP1-beta / biotin-H3K9me3 peptide binding; Potency, µM (highest dose often 114 µM), hits mostly inhibitors; 0.56% of 390,000 active; also: nearly all actives have a fitted effect of over 70% in size
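AlphaScreen: HP1-beta (50 nM) preformed 30 min with biotin-H3(1-18)K9me3 peptide (50 nM) in PBS pH 7.4, 0.01% Tween-20. Compound added for 30 min at RT, then streptavidin donor/nickel chelate acceptor beads (10 ug/mL) for 30 min.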
G9a block – blocks human histone lysine methyltransferase G9a | Potency, µM (series often up to 102 µM), usual class: inhibitors | G9a H3K9 monomethylation, AlphaScreen, 2 h | Q96KQ7 | 8.8% of 350,000 active | AID 504332; also: nearly all actives have a fitted effect of over 75% in size
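Readings reflect AlphaScreen signal from monomethyl-H3K9 antibody detection. HMT at 20 nM; substrate b-H3K9 500 nM; cofactor SAM 20 uM; 2 h RT reaction; compounds tested as titrations in qHTS with 15 min preincubation.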
JMJD2A Tudor – inhibitors of human JMJD2A Tudor domain; AlphaScreen JMJD2A-Tudor / H3K4me3 peptide binding; Potency, µM (titrated, usually from 114 µM), most hits filed as inhibitors; 4.4% of 390,000 active; AID 504339; O75164; also: nearly all actives have a fitted effect of over 50% in size
Hits are given with their value; . = inactive; ? = inconclusive; / = no result shown; [ ] = another dose, or the depositor's remark. Only some compounds are listed: those with a hit (about 10% of all), similar ones and a draw of the others. Calls follow the shape of the dose curve; as a rule, active = well fitted curve in the direction sought with a large enough effect; inconclusive = small, poorly fitted or top-dose-only effect, or another doubt; inactive = no such curve, though single readings can be large; an effect the other way counts as inactive or inconclusive.

SMILES	GLS inhibitor	BAZ2B block	HP1b binding inh	G9a block	JMJD2A Tudor
O=C(O)CCSc1ccccn1	.	.	.	14.1µM	.
COCCSc1ccccc1C(=O)Nc1ccccc1C(C)C	.	.	.	5.01µM	.
O=C(Nc1nnc(C2CC2)s1)c1cc2ccccc2o1	.	.	.	14µM	.
CC1CCc2sc(-c3n[nH]c(=S)o3)cc2C1 (stereo unspecified)	.	?	.	12.6µM	.
CCOC(=O)c1c(C)c(C(=O)N2CCN(C(=O)c3ccco3)CC2)c(C)n1C	.	.	.	.	.
O=C(Nc1ccc(N2CCN(C(=O)c3ccccc3)CC2)cc1)c1cc2ccccc2o1	.	.	.	.	.
COc1cc(/C=N/NC(=O)[C@H](Cc2c[nH]c3ccccc23)NC(=O)OCC(C)C)cc([N+](=O)[O-])c1O	.	39.8µM	.	?	?
COc1ccc(NC(=O)c2ccc(CNS(=O)(=O)c3ccc4c(c3)C(C)(C)C(=O)N4C)cc2)cc1	.	.	.	.	.
CCN(CC)c1nn2c(=O)c(C(=O)NCc3ccc(OC)cc3OC)cnc2s1	.	.	.	.	.
S=C(c1ccc(-c2cc(Cl)ccc2Cl)o1)N1CCCCC1	.	28µM	?	?	?
CCOC(=O)C1=C(c2ccccc2)NC(SC)=C(C#N)C1c1ccco1 (stereo unspecified)	.	.	.	45µM	?
CCCC(=O)n1nc(-c2ccccc2)nc1SC	.	.	.	1.1µM	.
Cc1ccc(S(=O)(=O)NC(N)=NCCC[C@@H](N)C(=O)Nc2cc(C(F)(F)F)ccc2Cl)cc1	/	/	/	/	.
Cc1[nH]c(=O)c(C#N)cc1-c1ccc2nccn2c1	.	/	/	12.6µM	/
Cc1ccc(Nc2nc(N)nc(CSC(=S)N3CCN(c4ccccc4)CC3)n2)cc1	.	?	.	35.5µM	?
O=C(O)c1n[nH]c2c1CC(C1CCCCC1)CC2 (stereo unspecified)	.	70.8µM	.	.[2.33 µM]	.
CCN1CCN(C(=O)CS(=O)Cc2nc(-c3cccc(C)c3)oc2C)CC1 (stereo unspecified)	.	.	.	.	.
CCOC(=O)c1ccccc1NC(=O)c1nn(C)c2c1COc1ccccc1-2	.	.	.	.	.
CN(C(=O)c1cccc(C#N)c1)c1nnc(-c2ccncc2)s1	.	.	.	?	.
Cc1ccc(C(=O)Nc2ccccc2N2CCCCC2)o1	.	.	.	.	.
O=C(O)c1cc(S(=O)(=O)Nc2ccc(N3CCCCC3)cc2)ccc1Cl	.	.	.	.	.
CCC(Sc1ccc2nnc(-c3ccc(OC)c(OC)c3)n2n1)C(=O)O (stereo unspecified)	.	.	.	7.94µM	.
CCc1nnc(NC(=O)CSc2nc(-c3ccc(OC)cc3)ns2)s1	.	.	.	?	.
Cc1ccccc1OCc1nnc(SCC(=O)O)n1-c1ccccc1	.	.	.	.[0.501 µM]	.
CNCCCCOc1ccccc1-c1ccccc1	.	56µM	?	?	0.63µM
SMILES	GLS inhibitor	BAZ2B block	HP1b binding inh	G9a block	JMJD2A Tudor
Cc1cccc(C)c1-n1nnnc1C(c1ccnc2ccccc12)N1CCN(c2ccccc2F)CC1 (stereo unspecified)	.	/	/	/	/
Cc1[nH]n(-c2ccccc2)c(=O)c1N=Nc1cccc(S(=O)(=O)N2CCOCC2)c1	.	.	?	.	56µM
CCOC(=O)c1c2c3c(c(Cl)ccc3[nH]c1=O)C(=O)c1ccccc1-2	.	31.6µM	.	?	.
S=C(Nc1ccccn1)Nc1ccccc1Cl	.	.	.	/	.
COc1ccc(-n2c(CN3CCOCC3)nc3ccc([N+](=O)[O-])cc3c2=O)c(OC)c1	.	.	.	44.7µM	.
CCOc1ccc(NC(=O)CSc2nnc(CC)c(CC)n2)cc1	.	.	.	.	.
Cc1cc(=O)[nH]c(N/N=C/c2ccc(-c3ccc([N+](=O)[O-])cc3)o2)n1	.	.	.	.	.
COc1ccc(-c2csc3ncnc(N4CCN(C(=O)c5ccco5)CC4)c23)cc1	.	.	.	50µM	.
COc1cccc(C(=O)NNc2c3ccccc3nc3ccccc23)c1	?	?	.	.	?
Cc1ccc(C(O)c2ncc(-c3ccccc3C(F)(F)F)[nH]2)cc1F (stereo unspecified)	.	/	/	/	/
Oc1ccc(Cl)cc1-c1cc(-c2ccco2)[nH]n1	?	40µM	7.9µM	?	.[11.4 µM]
